PubChem BioAssay
Inconclusive results are not listed. Activity calls are given as the source filed them. Unless noted, how the calls were made is not given here.

Columns and labels:
[1] = inhibitors of Cryptococcus chitosan production, flow cytometry, Cibacron Brilliant Red staining (AID 1347148); conditions: Cryptococcus neoformans chitosan, stronger effect = lower value; at 10 µM unless noted;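 further: compound exposure lasted three days at 37 degrees C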
[2] = molecular target: ATP-dependent translocase ABCB1 (Homo sapiens) (UniProt P08183); experiment: MDR1 (ABCB1) efflux transporter inhibition, cell-based (AID 377; in the data active means fluorescence slope change above about 50%); conditions: MDR1-expressing cells, fluorescent substrate accumulation slope; stronger effect = higher value; concentration not given here
Sequence of ATP-dependent translocase ABCB1 (Homo sapiens) (P08183 whole entry, looked up): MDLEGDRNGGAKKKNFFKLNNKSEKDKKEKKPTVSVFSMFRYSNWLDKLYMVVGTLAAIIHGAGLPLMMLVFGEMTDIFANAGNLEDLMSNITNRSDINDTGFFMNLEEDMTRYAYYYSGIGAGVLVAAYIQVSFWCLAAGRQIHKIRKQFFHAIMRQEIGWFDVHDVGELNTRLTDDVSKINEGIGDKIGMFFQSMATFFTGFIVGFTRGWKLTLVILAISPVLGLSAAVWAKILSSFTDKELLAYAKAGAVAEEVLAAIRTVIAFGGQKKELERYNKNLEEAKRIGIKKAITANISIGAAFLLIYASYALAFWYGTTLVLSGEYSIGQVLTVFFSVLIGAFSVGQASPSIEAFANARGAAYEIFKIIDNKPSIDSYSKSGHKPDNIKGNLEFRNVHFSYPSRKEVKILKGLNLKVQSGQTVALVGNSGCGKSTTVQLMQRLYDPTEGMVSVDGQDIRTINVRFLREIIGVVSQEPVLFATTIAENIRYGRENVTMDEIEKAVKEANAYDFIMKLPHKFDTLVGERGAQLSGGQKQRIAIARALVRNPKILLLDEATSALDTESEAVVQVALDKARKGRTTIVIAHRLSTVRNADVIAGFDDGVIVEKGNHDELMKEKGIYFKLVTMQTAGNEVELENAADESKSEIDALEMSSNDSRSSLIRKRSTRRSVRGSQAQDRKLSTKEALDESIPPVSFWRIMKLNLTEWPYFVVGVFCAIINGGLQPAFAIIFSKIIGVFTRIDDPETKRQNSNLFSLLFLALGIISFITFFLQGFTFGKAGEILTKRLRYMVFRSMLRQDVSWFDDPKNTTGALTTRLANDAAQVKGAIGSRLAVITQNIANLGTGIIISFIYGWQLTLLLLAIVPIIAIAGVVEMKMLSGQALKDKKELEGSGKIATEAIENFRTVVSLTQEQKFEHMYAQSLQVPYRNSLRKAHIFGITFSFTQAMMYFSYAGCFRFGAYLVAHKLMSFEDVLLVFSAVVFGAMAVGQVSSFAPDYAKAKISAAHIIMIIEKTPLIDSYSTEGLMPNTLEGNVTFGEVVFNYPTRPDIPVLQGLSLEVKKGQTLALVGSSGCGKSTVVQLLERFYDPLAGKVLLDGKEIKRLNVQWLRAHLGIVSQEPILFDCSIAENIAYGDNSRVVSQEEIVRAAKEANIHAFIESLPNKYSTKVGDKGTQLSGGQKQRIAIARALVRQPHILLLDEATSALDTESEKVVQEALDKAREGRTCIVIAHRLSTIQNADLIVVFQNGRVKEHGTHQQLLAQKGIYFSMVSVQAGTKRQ

[3] = enhancers of glutamate uptake in motor neurons, MN-1 cell line (AID 1612); conditions: MN-1 motor neuron cells, stronger effect = higher value;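 further: tested at 1 µM final; 0% = mean of DMSO vehicle wells on each plate; positive means more glutamate uptake than control and negative means less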
[4] = reducers of polyQ inclusions in PC12 cells, cell-based, NGF-treated PC12, GFPQ80 (AID 1614); conditions: PC12 NGF-treated GFP-polyQ80 inclusion reduction;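 further: lower means fewer inclusions and 0 means no inclusions at all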
[5] = suppressors of polyglutamine aggregation in yeast, 75Q-TubH (AID 1616); conditions: S. cerevisiae 75Q-TubH polyglutamine aggregation suppression; stronger effect = higher value
[6] = protection against mutant huntingtin cytotoxicity, PC12 cells, LDH release (AID 1610); conditions: PC12 mutant huntingtin toxicity, final LDH at 4 uM, stronger effect = lower value

Cc1cccc(CCN2CCC(C(=O)c3ccc(NS(C)(=O)=O)cc3)CC2)n1
fold fluorescence [1]: 4.01 [at 124.5 µM] (inactive)

CCN(CC)CC#CCOC(=O)C(O)(c1ccccc1)C1CCCCC1 (configuration not stated)
fluorescence slope change [2]: 225% (active)

CC(C)(S)C(N)C(=O)O (configuration not stated)
glutamate uptake change [3]: -17.3% | inclusion score [4]: 2 | aggregation suppression score [5]: 1.65

CC(Cc1ccc(O)c(O)c1)(NN)C(=O)O (configuration not stated)
glutamate uptake change [3]: 6.68% | inclusion score [4]: 2 | aggregation suppression score [5]: 1.15

Cc1c(C(=O)NN2CCCCC2)nn(-c2ccc(Cl)cc2Cl)c1-c1ccc(I)cc1
fold fluorescence [1]: 6.03 (inactive)

O=C(c1ccc(OCCN2CCCCC2)cc1)c1c(-c2ccc(O)cc2)sc2cc(O)ccc12
fluorescence slope change [2]: 82.4% (active)

CC[C@H]1OC(=O)[C@H](C)[C@@H](O[C@H]2C[C@@](C)(OC)[C@@H](O)[C@H](C)O2)[C@H](C)[C@@H](O[C@@H]2O[C@H](C)C[C@H](N(C)C)[C@H]2O)[C@](C)(O)C[C@@H](C)CN(C)[C@H](C)[C@@H](O)[C@]1(C)O
normalised LDH release [6]: 0.795 | glutamate uptake change [3]: 5.3% | inclusion score [4]: 3 | aggregation suppression score [5]: 0.581

CC(C)C[C@H](NC(=O)[C@@H](O)[C@H](N)Cc1ccccc1)C(=O)O
fold fluorescence [1]: 3.88 [at 162.1 µM] (inactive)

NC(Cc1cc(I)c(Oc2ccc(O)c(I)c2)c(I)c1)C(=O)O (configuration not stated)
glutamate uptake change [3]: -8.22% | aggregation suppression score [5]: 0.825

CN1CCC[C@H]1c1cccnc1
glutamate uptake change [3]: 15.4% | inclusion score [4]: 2 | aggregation suppression score [5]: 1.26

O=C1C(c2c(O)[nH]c3ccccc23)=Nc2ccccc21
fold fluorescence [1]: 3.17 [at 190.6 µM] (inactive)

CC(C(O)c1ccc(O)cc1)N1CCC(Cc2ccccc2)CC1 (configuration not stated)
fluorescence slope change [2]: 23.8% (inactive)
